Pf growth 96h: P. falciparum growth inhibition at 96 hours; P. falciparum luciferase reporter growth, 96 h; Potency, µM (titrated, usually from 28.7 µM), most hits filed as inhibitors; 6.9% of 320,000 active; AID 504834; active means well fitted inhibition curve with a large enough effect; inconclusive means small, poorly fitted or top-dose-only effect, or another doubt; inactive means no such curve, though single readings can be large or run the other way
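Parasite growth measured via integrated firefly luciferase reporter in P. falciparum. Infected erythrocytes at 2% hematocrit, 0.05% parasitemia final were treated 96 hours at 37 C under 5% CO2, and luminescence was read.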
RE007 growth inh: less growth of the S. pombe RE007 Vpr strain; S. pombe RE007 Vpr strain, BacTiter-Glo ATP luminescence, 24 h; Potency, µM (doses to about 92.2 µM), hits mostly inhibitors; 0.21% of 360,000 active; AID 651644; active means well fitted falling curve with a large enough effect; inconclusive means small, poorly fitted or top-dose-only effect; inactive means no such curve, though single readings can be large or run the other way; further: nearly all actives have a fitted effect of over 50% in size
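Fission yeast strain RE007, carrying one chromosomally integrated HIV-1 vpr copy, was seeded at OD 0.01 in PMG+AL medium with 23 nL pinned compound. After 24 h at 30 °C and 99% humidity, viability was read by BacTiter-Glo luminescence.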
NS1 function inh: influenza NS1 inhibition; Potency, µM (series often up to 46.1 µM); 0.4% of 270,000 active; AID 2326; further: actives are rising curves; nearly all actives have a fitted effect of over 50% in size
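Read-out: OD600 growth recovery of NS1-expressing budding yeast. Cells grown overnight at 30C in -URA glucose medium, washed, resuspended and diluted 1:100 in 2% galactose assay medium, pH 6.0. Same strain lacking NS1 served as positive control.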
SARS PLP yeast: blocks SARS-CoV papain-like protease in a yeast assay. Potency, µM (titrated, usually from 32.9 µM), hits mostly activators. S. cerevisiae expressing SARS-CoV PLpro, growth rescue. 0.19% of 330,000 active; further: nearly all actives have a fitted effect of over 55% in size
Pf growth 48h: P. falciparum growth inhibition at 48 hours (one generation) | P. falciparum luciferase growth in erythrocytes, 48 h | Potency, µM (series often up to 28.7 µM), actives largely listed as inhibitors | 5.9% of 310,000 active; active means well fitted inhibition curve with a large enough effect; inconclusive means small, poorly fitted or top-dose-only effect, or another doubt; inactive means no such curve, though single readings can be large or run the other way
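Parasite viability was followed by luminescence of a genomically integrated firefly luciferase. Cultures held 0.1% parasitemia at 2% hematocrit (final), incubated under 5% CO2 at 37 C.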
A number is an active result; . = inactive; ? = inconclusive; / = not tested or not shown; [ ] = another dose, or the depositor's remark. The list is not random: actives were taken first. Their share in the collection is about 9.5%. Unless noted, the call rests on the fitted dose curve.

SMILES	Pf growth 96h	RE007 growth inh	NS1 function inh	SARS PLP yeast	Pf growth 48h
Cc1cc(C)c(C(=O)Nc2ccc(Br)c(C(F)(F)F)c2)c(C)c1	9.3µM	.	.	.	13µM
CC1CCCC(NC(=O)C2COc3ccccc3O2)C1C (configuration not stated)	.	.	/	.	.
Cc1ccc2cc(/C=N/NC(=O)[C@H]3C[C@@H]3c3ccccc3)c(Cl)nc2c1	2.1µM	.	.	.	2.9µM
COc1ccc(C2CC(O)(c3ccccc3)Oc3cc(OC)ccc32)cc1 (configuration not stated)	?	.	.	.	12µM
COC(=O)C1=C(c2ccc(-c3ccccc3)c(F)c2)C[C@@H]2CC[C@H]1N2C(=O)N1CCc2cc(OC)c(OC)cc2C1	?	.	/	.	5.9µM
CCn1c(-c2ccccc2SC)n[nH]c1=S	?	.	/	.	.
COc1ccc(-c2nnc3ccc(SC(C(C)=O)C(C)=O)nn23)cc1OC	?	.	.	.	9.3µM
CCCCSC1(SCCCC)N=C(N)C2(C#N)C(c3ccccc3)NC(C)=C(C)C12C#N (configuration not stated)	?	.	.	.	.
CCCN1CCC(NC(=S)Nc2ccc([N+](=O)[O-])cc2)CC1	?	.	.	.	3.7µM
CCCCNc1ccc(C(=O)O)cc1	.	.	.	.	.
CC(C)(O)C#Cc1ccc(N2C(c3ccsc3)=Cc3ccc(F)cc3C2c2c[nH]c3ccccc23)cc1 (configuration not stated)	/	.	/	/	/
CCCCN(CCCC)CC(O)c1cc(Cl)cc2c1-c1ccc(Cl)cc1/C2=C/c1ccc(Cl)cc1 (configuration not stated)	0.0213µM	/	/	/	0.0151µM
O=C(N/N=C/c1cc2ccccc2nc1Cl)[C@H]1C[C@@H]1c1ccccc1	1.7µM	.	.	.	2.6µM
Cc1cccc(Nc2nnc(SCC(=O)NCc3cccs3)s2)c1C	6.6µM	/	.	.	.
COC(=O)CC1C(=O)NCCN1C(=O)c1oc2c(C)c(C)ccc2c1C (configuration not stated)	/	.	/	/	/
CCOC(=O)c1c(-c2cccs2)csc1NC(=O)CNCCN1CCOCC1	12µM	/	.	.	?
Cc1cc(C)cc(OCCCn2ccnc2)c1	4.7µM	.	.	.	.
Cc1ccc(C)c(Nc2nc(-c3ccncc3)nc3ccccc23)c1	.	.	.	.	10.4µM
Cc1onc(-c2c(F)cccc2Cl)c1-c1nnc(-c2ccc(C(F)(F)F)cc2)o1	8.3µM	.	?	.	8.3µM
c1ccc2c(-c3[nH]ncc3CNCCCn3ncc4ccccc43)cccc2c1	.	.	.	.	15µM
COc1ccc(CNC(=O)CCC(=O)Nc2ccc(Cl)cc2)cc1	.	.	.	.	.
Oc1ccccc1-[n+]1c(-c2ccccc2)cc(-c2ccccc2)cc1-c1ccccc1	1.47µM	.	/	.	1.47µM
CC(Oc1ccc(F)cc1)C(=O)Nc1sc2c(c1C(=O)NCc1cccnc1)CCCC2 (configuration not stated)	6.57µM	.	.	.	8.28µM
CC(C)C[C@H]1CN(CCCC[C@@H]2CNC(=O)C(=O)N2Cc2ccccc2)C(=O)C(=O)N1CCc1ccc(O)cc1	/	.	/	/	/
Cc1onc(-c2ccccc2Cl)c1C(=O)NCc1ccc2c(c1)cc(C)n2C	?	.	.	.	10µM
SMILES	Pf growth 96h	RE007 growth inh	NS1 function inh	SARS PLP yeast	Pf growth 48h
O=c1ccc2ccc(OCCOc3cccc(Cl)c3)cc2o1	.	.	.	.	.
Cc1cccc(Nc2nc(OCC#N)nc(N(C)C)n2)c1	12µM	.	.	.	.
N=C1/C(=C/c2coc3ccccc3c2=O)C(=O)N=C2SC(c3ccco3)=NN12	.	10µM	.	.	.
C=CCNC(=S)Nc1ccccc1	.	.	.	.	.
Cc1cccc(OCCCn2ccnc2)c1	.	.	.	.	9.3µM
COC(=O)[C@@]12C[C@@H](CC(=O)N3CCCCC3)C(=O)N(Cc3ccccc3)C1=CCC(C)(C)C2	/	.	/	/	/
Cc1noc(C)c1NC(=O)N(C)C[C@H]1Oc2ccc(NC(=O)Nc3ccc(C(F)(F)F)cc3)cc2C(=O)N([C@H](C)CO)C[C@@H]1C	/	.	/	.	/
O=C(c1ccc(=O)[nH]c1)N1CCN(S(=O)(=O)c2ccc3ccccc3c2)CC1	.	.	/	.	.
COc1ccc(-c2nc(CS(=O)CC(=O)NCc3ccc4c(c3)OCO4)c(C)o2)cc1 (configuration not stated)	4.65µM	.	.	.	/
CCNC(=O)C1CCCN(C(=O)c2ccc(OC(F)F)cc2)CC1 (configuration not stated)	/	.	/	/	/
CCc1cc2cc(C(=O)Nc3ccc(C)cc3)sc2s1	2.3µM	.	.[9.22 µM]	.	?
Cc1sc2nc(SCC(=O)NCc3ccco3)n(CCc3ccccc3)c(=O)c2c1C	.	.	.	?	11.7µM
CN(Cc1nc(Cc2cccc(F)c2)no1)CC1CCOCC1	14.7µM	.	.	.	.
CCn1ccnc1CN1CCCC(C(=O)c2cccc(C(F)(F)F)c2)C1 (configuration not stated)	.	.	.	.	9.28µM
[O-]c1ccccc1-[n+]1c(-c2ccccc2)cc(-c2ccccc2)cc1-c1ccccc1	0.329µM	.	/	.	1.31µM
Cc1ccc(CSc2nc3ccccc3c(=O)n2Cc2ccco2)cc1	9.28µM	.	.	.	13.1µM
CCC(C)NC(=O)c1ccc(CSCc2ccccc2Cl)o1 (configuration not stated)	.	.	.	.	7.4µM
COc1cc(OC)cc(C(=O)NCc2ccc3c(c2)cc(C)n3C)c1	9.3µM	.	.	.	.
CN(CC(=O)Nc1ccc(F)cc1)C(=O)c1ccc(OCc2cn3ccccc3n2)cc1	/	.	/	.	/
Cc1ccc(-c2cc(-c3ccc(C)cc3)[n+](-c3ccc(C(=O)O)cc3)c(-c3ccc(C)cc3)c2)cc1	?	.	/	.	/
O=C(C1=C[C@@H](c2ccccc2)C[C@@H](OCCCCO)O1)N1CCN(Cc2ccc3c(c2)OCO3)CC1	?	.	.	.	?
Cc1ccc2c(c1)C1CN(C)CCC1N2S(=O)(=O)c1ccccc1 (configuration not stated)	?	.	.	.	?
c1ccc(CC2=NCCN2)cc1	?	.[18.4 µM]	.	.	.
COc1ccc(S(=O)(=O)N(C)C[C@@H]2OCCCC[C@H](C)Oc3ccc(NC(=O)Nc4ccc(C(F)(F)F)cc4)cc3C(=O)N([C@H](C)CO)C[C@H]2C)cc1	/	.	/	/	/
C=CC[C@@H]1C=C[C@H](O/N=C/c2ccc(C(=O)N3[C@H](c4ccc(C)cc4)[C@@H](C)CC[C@H]3C(=O)OC)cc2)[C@@H](CO)O1	?	/	.	.	.
NC1CONC1=O (configuration not stated)	/	/	.	/	/

Screens as filed in PubChem.
